Source: the supplement of paper PMC10849652
Targets with a hit are over-represented here; the source holds about 7,900 in all. About 0.6% of all pairs of compound and target were hits. Unmarked numbers belong to inactive results.

Assays:
Assay in all cases: log2 fold change, soluble protein after heating vs DMSO (PISA); higher = thermal stabilisation; K562 cells, 10 uM, 30 min; active = over 0.2 and 3.5 SD of the protein, either way, in both replicates (recomputed)
[1] = compound: CS(=O)(=O)c1ccc(-c2cnc(N)c(C(=O)Nc3ccccc3)n2)cc1
How it was run: (§1)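 Aliquots of K562 cells (2×10^6 cells/mL) treated with 10 μM compound for 30 min were heated for 3 min over 48°C-58°C. After pooling and extraction in PBS with 0.5% NP-40 at 4°C, soluble protein from a 21,000xg, 90 min spin was quantified by TMTpro 16plex LC-MS/MS with channel sums equalised. Thermal stability is expressed against control samples, from duplicates, as a log2 fold change.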

[2] = compound: C[C@@H](Oc1cc(-c2cnn(C3CCNCC3)c2)cnc1N)c1c(Cl)ccc(F)c1Cl [crizotinib]
How it was run: as §1

[3] = compound: C[C@@H]1COCCN1C2=NC(=NC(=C2)C3(CC3)S(=O)(=O)C)C4=C5C=CNC5=CC=C4
How it was run: as §1

[4] = compound: C[C@H](C1=CC=C(C=C1)C(=O)NC2=C3C=CNC3=NC=C2)N
How it was run: as §1

[5] = compound: C[C@H](Nc1ncnc2nc[nH]c12)c1cc2cccc(Cl)c2c(=O)n1-c1ccccc1 [duvelisib]
How it was run: as §1

[6] = compound: Cc1cc(Nc2cc(CN3CCOCC3)c3nc(C)c(Cc4ccc(Cl)cc4F)n3n2)n[nH]1 [gandotinib]
How it was run: as §1

[7] = compound: Cc1cc(Nc2cc(N3CCN(C)CC3)nc(Sc3ccc(NC(=O)C4CC4)cc3)n2)n[nH]1 [tozasertib]
How it was run: as §1

[8] = compound: Cc1cc(SCc2sc(-c3ccc(C(F)(F)F)cc3)nc2C)ccc1OCC(=O)O
How it was run: as §1

[9] = compound: Cc1ccc(-n2nc(C(C)(C)C)cc2NC(=O)Nc2ccc(OCCN3CCOCC3)c3ccccc23)cc1 [doramapimod]
How it was run: as §1

[10] = compound: Cc1ccc(C(=O)N(CCCN)[C@@H](c2nc3cc(Cl)ccc3c(=O)n2Cc2ccccc2)C(C)C)cc1 [ispinesib]
How it was run: as §1

[11] = compound: Cc1ccc(NC(=O)c2ccc(CN3CC[C@H](N(C)C)C3)c(C(F)(F)F)c2)cc1Nc1nccc(-c2cncnc2)n1 [bafetinib]
How it was run: as §1

[12] = compound: Cc1cccc(CC(=O)N2CCc3c2ccc(-c2cn(C)c4ncnc(N)c24)c3F)n1
How it was run: as §1

[13] = compound: Cc1cn(-c2cc(NC(=O)c3ccc(C)c(Nc4nccc(-c5cccnc5)n4)c3)cc(C(F)(F)F)c2)cn1 [nilotinib]
How it was run: as §1

[14] = compound: Cc1nc(Nc2n[nH]c3c2CN(C(=O)N[C@H](CN(C)C)c2ccccc2)C3(C)C)c2sccc2n1
How it was run: as §1

[15] = compound: Cc1nc(Nc2ncc(C(=O)Nc3c(C)cccc3Cl)s2)cc(N2CCN(CCO)CC2)n1 [dasatinib]
How it was run: as §1

[16] = compound: Cc1ncc(-c2ccnc(Nc3ccc(S(C)(=O)=O)cc3)n2)n1C(C)C
How it was run: as §1

[17] = compound: Cn1cc(-c2ccc3c(c2)CCN3C(=O)Cc2cccc(C(F)(F)F)c2)c2c(N)ncnc21
How it was run: as §1

[18] = compound: Cn1cc(-c2ccc3nnc(C(F)(F)c4ccc5ncccc5c4)n3n2)cn1
How it was run: as §1

[19] = compound: Cn1cncc1[C@@](N)(c1ccc(Cl)cc1)c1ccc2c(c1)c(-c1cccc(Cl)c1)cc(=O)n2C [tipifarnib]
How it was run: as §1

[20] = compound: FC(F)(F)c1ccc(/C=C/c2nc(COc3ccc(CCCCn4ccnn4)cc3)co2)cc1 [mubritinib]
How it was run: as §1

Sequence of UniProt P62136 (P62136 whole entry, looked up): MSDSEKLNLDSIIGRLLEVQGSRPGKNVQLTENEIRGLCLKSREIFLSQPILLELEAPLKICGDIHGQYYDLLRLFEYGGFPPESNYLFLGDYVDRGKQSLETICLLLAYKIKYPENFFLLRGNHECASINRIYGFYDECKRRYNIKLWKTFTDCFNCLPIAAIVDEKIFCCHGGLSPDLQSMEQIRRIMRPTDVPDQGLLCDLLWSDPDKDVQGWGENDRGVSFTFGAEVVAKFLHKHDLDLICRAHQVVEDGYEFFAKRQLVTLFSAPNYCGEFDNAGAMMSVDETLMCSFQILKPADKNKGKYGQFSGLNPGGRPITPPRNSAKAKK
Sequence of UniProt Q14181 (Q14181 whole entry, looked up): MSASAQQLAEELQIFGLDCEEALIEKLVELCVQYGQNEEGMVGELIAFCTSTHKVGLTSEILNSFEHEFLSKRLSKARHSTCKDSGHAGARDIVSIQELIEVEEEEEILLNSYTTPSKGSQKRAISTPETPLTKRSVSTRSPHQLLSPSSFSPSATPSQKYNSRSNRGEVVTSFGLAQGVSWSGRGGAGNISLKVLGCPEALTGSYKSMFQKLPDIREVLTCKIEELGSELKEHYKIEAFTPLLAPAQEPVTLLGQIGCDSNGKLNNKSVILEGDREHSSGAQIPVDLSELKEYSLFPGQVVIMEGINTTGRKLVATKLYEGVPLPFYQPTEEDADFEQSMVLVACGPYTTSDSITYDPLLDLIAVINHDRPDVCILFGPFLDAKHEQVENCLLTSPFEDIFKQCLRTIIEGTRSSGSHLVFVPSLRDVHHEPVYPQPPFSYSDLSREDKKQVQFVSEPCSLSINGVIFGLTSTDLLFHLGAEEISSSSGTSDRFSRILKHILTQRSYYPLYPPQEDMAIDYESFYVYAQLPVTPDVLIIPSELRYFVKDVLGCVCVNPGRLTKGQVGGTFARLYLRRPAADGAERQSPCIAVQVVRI
Sequence of UniProt Q6WKZ4 (Q6WKZ4 whole entry, looked up): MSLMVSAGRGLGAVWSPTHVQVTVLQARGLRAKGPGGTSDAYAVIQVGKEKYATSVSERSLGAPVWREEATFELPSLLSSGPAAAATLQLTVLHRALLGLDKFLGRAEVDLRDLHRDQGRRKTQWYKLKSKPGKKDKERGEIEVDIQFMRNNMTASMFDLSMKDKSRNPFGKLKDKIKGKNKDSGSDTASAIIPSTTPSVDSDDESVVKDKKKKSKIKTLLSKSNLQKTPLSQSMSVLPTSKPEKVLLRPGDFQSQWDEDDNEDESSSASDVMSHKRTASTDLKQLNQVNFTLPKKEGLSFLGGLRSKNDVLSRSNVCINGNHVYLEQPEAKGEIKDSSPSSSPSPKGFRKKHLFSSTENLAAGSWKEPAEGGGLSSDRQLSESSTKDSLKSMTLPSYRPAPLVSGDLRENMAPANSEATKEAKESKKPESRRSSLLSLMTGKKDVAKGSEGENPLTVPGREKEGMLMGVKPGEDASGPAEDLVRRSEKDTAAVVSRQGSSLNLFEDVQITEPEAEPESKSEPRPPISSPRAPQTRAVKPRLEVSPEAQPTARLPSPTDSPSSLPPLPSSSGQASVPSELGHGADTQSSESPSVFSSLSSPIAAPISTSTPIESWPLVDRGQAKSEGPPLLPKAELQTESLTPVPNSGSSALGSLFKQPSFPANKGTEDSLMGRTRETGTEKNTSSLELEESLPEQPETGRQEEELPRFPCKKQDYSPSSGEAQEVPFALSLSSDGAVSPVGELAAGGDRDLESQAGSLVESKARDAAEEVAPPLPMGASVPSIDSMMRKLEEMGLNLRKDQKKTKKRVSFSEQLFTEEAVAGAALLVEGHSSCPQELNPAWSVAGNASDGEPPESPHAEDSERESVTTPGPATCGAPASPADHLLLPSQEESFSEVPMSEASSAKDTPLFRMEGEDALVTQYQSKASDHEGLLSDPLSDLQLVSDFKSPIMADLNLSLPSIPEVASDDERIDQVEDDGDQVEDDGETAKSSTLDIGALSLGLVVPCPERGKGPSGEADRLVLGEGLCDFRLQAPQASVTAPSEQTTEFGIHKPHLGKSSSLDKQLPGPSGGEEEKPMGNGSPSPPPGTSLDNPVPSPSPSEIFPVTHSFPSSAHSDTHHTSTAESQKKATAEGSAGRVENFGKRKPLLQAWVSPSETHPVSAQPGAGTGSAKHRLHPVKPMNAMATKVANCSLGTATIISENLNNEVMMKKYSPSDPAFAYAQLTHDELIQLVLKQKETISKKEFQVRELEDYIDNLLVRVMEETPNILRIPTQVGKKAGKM
Sequence of UniProt Q10713 (Q10713 whole entry, looked up): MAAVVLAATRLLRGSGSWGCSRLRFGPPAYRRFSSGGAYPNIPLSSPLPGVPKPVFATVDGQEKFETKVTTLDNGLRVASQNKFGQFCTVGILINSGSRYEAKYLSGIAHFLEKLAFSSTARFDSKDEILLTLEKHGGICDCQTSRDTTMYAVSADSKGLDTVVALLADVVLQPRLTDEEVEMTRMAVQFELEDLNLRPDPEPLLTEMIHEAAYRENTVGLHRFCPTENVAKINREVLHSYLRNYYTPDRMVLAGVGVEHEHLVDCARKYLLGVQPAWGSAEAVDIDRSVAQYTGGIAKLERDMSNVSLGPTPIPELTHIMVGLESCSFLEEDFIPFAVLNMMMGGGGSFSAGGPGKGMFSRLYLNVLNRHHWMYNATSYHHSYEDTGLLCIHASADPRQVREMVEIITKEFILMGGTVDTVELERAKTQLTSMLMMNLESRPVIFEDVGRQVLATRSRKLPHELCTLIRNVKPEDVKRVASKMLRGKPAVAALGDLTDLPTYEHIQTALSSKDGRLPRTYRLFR
Sequence of UniProt P40425 (P40425 whole entry, looked up): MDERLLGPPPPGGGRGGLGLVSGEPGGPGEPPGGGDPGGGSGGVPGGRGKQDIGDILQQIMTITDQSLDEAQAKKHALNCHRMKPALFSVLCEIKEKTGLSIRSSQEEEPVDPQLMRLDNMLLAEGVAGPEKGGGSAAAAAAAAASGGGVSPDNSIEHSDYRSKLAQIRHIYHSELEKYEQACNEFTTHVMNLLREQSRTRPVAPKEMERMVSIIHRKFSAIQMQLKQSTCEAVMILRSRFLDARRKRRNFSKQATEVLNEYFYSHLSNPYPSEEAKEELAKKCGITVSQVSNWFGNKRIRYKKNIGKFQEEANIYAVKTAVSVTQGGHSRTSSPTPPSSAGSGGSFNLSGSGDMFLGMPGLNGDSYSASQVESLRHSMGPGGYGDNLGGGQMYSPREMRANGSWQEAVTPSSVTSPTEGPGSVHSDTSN
Sequence of UniProt Q92968 (Q92968 whole entry, looked up): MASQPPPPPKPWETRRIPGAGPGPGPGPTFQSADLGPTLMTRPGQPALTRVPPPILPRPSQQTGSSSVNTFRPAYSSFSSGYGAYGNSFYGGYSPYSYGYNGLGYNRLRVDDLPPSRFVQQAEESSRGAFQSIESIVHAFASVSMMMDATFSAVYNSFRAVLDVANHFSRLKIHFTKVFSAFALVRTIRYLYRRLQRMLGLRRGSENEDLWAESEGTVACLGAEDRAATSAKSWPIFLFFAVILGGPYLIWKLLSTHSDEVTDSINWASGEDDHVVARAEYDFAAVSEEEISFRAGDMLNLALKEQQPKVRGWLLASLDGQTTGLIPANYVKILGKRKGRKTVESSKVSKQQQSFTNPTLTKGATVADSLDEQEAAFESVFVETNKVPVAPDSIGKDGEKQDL
Sequence of UniProt P50336 (P50336 whole entry, looked up): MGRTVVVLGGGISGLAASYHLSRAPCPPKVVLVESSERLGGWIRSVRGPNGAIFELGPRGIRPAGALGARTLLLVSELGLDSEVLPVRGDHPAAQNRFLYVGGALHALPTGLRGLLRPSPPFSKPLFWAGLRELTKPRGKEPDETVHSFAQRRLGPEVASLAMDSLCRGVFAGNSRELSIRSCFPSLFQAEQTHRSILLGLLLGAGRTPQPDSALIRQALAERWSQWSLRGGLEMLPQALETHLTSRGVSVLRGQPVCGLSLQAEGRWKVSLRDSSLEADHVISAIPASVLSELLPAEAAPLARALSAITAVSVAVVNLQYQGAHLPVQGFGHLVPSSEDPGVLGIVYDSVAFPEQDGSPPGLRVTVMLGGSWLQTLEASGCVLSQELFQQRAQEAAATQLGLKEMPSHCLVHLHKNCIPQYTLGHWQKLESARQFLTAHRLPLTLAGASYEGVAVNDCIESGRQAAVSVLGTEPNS
Sequence of UniProt Q9NP80 (Q9NP80 whole entry, looked up): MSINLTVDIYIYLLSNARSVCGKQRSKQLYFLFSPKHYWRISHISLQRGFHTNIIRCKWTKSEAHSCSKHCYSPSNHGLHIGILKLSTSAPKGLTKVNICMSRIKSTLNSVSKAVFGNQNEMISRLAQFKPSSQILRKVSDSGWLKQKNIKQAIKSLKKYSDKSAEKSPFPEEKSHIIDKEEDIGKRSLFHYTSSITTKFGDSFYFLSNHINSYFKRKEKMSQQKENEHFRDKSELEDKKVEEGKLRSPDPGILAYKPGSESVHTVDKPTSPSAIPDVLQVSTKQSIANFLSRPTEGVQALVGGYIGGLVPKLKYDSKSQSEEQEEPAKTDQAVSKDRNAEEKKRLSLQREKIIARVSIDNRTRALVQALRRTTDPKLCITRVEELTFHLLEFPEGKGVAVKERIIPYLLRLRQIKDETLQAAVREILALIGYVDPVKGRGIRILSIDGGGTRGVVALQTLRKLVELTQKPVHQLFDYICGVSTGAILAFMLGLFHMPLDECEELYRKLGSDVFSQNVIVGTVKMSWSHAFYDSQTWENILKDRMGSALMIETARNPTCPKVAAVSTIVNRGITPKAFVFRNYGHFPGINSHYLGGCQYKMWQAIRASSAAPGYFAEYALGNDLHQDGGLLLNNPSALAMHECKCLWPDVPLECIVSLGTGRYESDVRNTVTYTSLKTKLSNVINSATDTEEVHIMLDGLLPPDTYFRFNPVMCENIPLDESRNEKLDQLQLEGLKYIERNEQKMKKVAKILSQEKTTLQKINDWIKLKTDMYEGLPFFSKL

Target	log2 fold change [1]	log2 fold change [2]	log2 fold change [3]	log2 fold change [4]	log2 fold change [5]	log2 fold change [6]	log2 fold change [7]	log2 fold change [8]	log2 fold change [9]	log2 fold change [10]	log2 fold change [11]	log2 fold change [12]	log2 fold change [13]	log2 fold change [14]	log2 fold change [15]	log2 fold change [16]	log2 fold change [17]	log2 fold change [18]	log2 fold change [19]	log2 fold change [20]
PELO (UniProt Q9BRX2)	0.026	-0.15	-0.037	0.158	0.011	-0.096	0.001	0.07	0.077	-0.336	0.068	0.155	-0.021	-0.067	-0.054	-0.02	0.042	0.061	-0.136	-0.111
PTTG1 (UniProt O95997)	-0.093	-0.012	-0.085	-0.044	0.068	-0.108	-0.015	0.021	0.076	-0.034	0.062	0.021	-0.025	-0.011	0.031	-0.116	0.024	-0.066	-0.013	0.033
PGGHG (UniProt Q32M88)	0.019	-0.01	0.003	0.175	0.073	-0.039	-0.108	0.049	0.048	0.05	-0.036	-0.001	0.012	0.023	0.009	-0.078	-0.152	0.058	-0.077	0.047
PBX2 (UniProt P40425)	-0.001	-0.14	0.026	-0.051	0.018	-0.632 (active)	0.062	0.095	0.119	-0.102	0.019	0.042	-0.057	-0.071	-0.202	-0.034	0.013	-0.091	-0.116	0.027
PTPN12 (UniProt Q05209)	0.031	-0.018	-0.04	0.069	-0.022	-0.088	0.089	0.053	-0.004	-0.011	-0.052	0.008	-0.022	-0.122	-0.059	0.074	-0.116	-0.086	-0.081	0.021
PCK2 (UniProt Q16822)	0.009	0.17	0.01	-0.098	0.064	0	0	-0.012	0	0.076	-0.052	0.027	-0.05	0.027	-0.035	-0.006	0.041	0.003	0	-0.022
PMPCB (UniProt O75439)	0.012	0.015	0.054	-0.081	0.055	-0.096	-0.019	-0.019	0.009	-0.034	0.035	0.025	-0.054	0.089	0.098	-0.04	0.105	0.046	0.269 (active)	0.053
PMPCA (UniProt Q10713)	0.006	-0.014	0.033	-0.07	0.055	-0.076	-0.022	-0.011	0.028	-0.043	0.063	0.016	0.024	0.057	0.54 (active)	-0.096	0.067	0.04	0.285 (active)	0.087
PNPLA8 (UniProt Q9NP80)	-0.009	-0.12	0.002	-0.034	-0.003	0.031	-0.011	-0.002	0.023	-0.051	-0.04	-0.13	0.036	-0.026	-0.055	0.038	0.036	-0.063	0.053	0.095
PEX13 (UniProt Q92968)	-0.005	-0.146	0.034	-0.047	0.078	-0.143	-0.163	-0.016	0.056	-0.026	-0.159	0.106	-0.046	0	0.014	0.035	-0.071	-0.075	-0.027	0.042
PGK2 (UniProt P07205)	0.016	0.029	0.075	-0.002	0.062	0.078	-0.033	-0.093	-0.109	0.024	0.009	-0.036	0.066	0.096	0.11	-0.013	-0.137	-0.029	-0.006	-0.092
PPP1CA (UniProt P62136)	0.042	0.042	0.013	-0.069	0.048	0.026	0.034	-0.045	-0.003	0.083	-0.053	-0.001	-0.002	-0.006	0.008	-0.011	0.018	0.065	0.023	0.065
PPOX (UniProt P50336)	0.173	-0.197	0.128	-0.077	0.304	0.427	0.019	0.091	0.378	0.02	-0.031	-0.013	0.494	0.027	0.208	-0.015	0.192	0.086	0.08	0
RAB11FIP1 (UniProt Q6WKZ4)	-0.071	-0.096	-0.001	-0.038	0.004	-0.01	0.057	-0.003	0.047	-0.251 (active)	-0.042	0.12	0.049	-0.198	-0.037	-0.172	0.008	0	0.003	0.003
PRKAR2B (UniProt P31323)	-0.026	-0.108	-0.067	-0.136	0.007	-0.271	0.026	0.112	0.073	-0.001	-0.022	0.133	0.012	-1.23 (active)	-0.078	-0.16	0.022	-0.07	-0.103	0.189
POLA2 (UniProt Q14181)	0.116	-0.026	0.143	-0.036	0.121	-0.287 (active)	0.091	0.047	-0.013	-0.028	-0.038	0.058	-0.036	-0.072	-0.101	-0.02	0.022	0.001	-0.04	0.041
